RGS4 inhibitor – human RGS4 inhibition | Potency, µM (top dose mostly 114 µM), without a hit: top-dose activity change, negative = inhibition, usual class: inhibitors | P49798 | 0.039% of 390,000 active | Transcreener GDP fluorescence polarization, RGS4-accelerated GTP hydrolysis; active = well fitted curve in the direction sought with a large enough effect; inconclusive = small, poorly fitted or top-dose-only effect, or another doubt; inactive = no such curve, though single readings can be large; an effect the other way counts as inactive or inconclusive; note: potency is the fitted concentration of half-maximal effect; % is set by controls: 0 for no effect and ±100 for the full control effect; nearly all actives have a fitted effect of over 75% in size
Target sequence (P49798 whole entry, looked up): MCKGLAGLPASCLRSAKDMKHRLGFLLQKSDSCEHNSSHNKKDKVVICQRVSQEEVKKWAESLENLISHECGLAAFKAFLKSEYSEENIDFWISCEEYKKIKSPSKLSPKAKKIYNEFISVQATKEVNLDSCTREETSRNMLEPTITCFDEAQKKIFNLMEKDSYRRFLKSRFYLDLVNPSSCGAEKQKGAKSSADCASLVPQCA
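MLSMR compounds (23 nl, pin-transferred) preincubated 10 min at room temperature with a 500nM (2x) first reagent, then RGS4 at 900nM (2x) plus Transcreener GDP mix added; fluorescence polarization (620/688 nm) read before and after 90 min at 30 °C.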
Akt phos inh – inhibitors of Akt phosphorylation; Neuro2A IGF-stimulated pAkt S473 HTRF, 20 min; active compounds read low; activity change, % for hits at 50 µM; 0.32% of 360,000 active; AID 651550; in the data active = activity change below about -80%; inconclusive = mostly about -51% to -80%; note: % is set by controls: 0 for no effect and ±100 for the full control effect
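Neuro2A cells (4,500/well, DMEM with 0.5% FBS) were treated with compound at a single 50 µM final concentration, stimulated with 6 nM IGF for 20 min at 37 °C, and lysed. Phospho-Akt Ser473 was read by HTRF as 665/615 ratio ×10^4.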
Six1-Eya2 inh – Six1/Eya2 interaction inhibition. Q15475+O00167. AlphaScreen GST-Six1/His-Eya2 binding, biochemical; active compounds read low. activity change, % (no concentration beside the values). 0.56% of 360,000 active; note: % is set by controls: 0 for no effect and ±100 for the full control effect
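Six1/Eya2 binding was read as AlphaScreen signal after compounds were pinned into GST-Six1 plus His-tagged Eya2 (5X stock 250/500 nM) in pH 8.0 Tris/NaCl/TCEP buffer, beads added, then incubated 1 h, 37 C, dark.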
CtBP-E1A blk – inhibitors of CtBP/E1A interaction; activity change, % (no concentration beside the values); AlphaScreen GST-E1A/His-CtBP binding, 1536-well; active compounds read low; 0.49% of 340,000 active; AID 651724; note: % is set by controls: 0 for no effect and ±100 for the full control effect
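GST-E1A and His-tagged CtBP (125 nM each as 5X stock) were preincubated with pin-transferred compound for 2 h at 37 °C in the dark, then glutathione donor and nickel acceptor beads were added for 1 h before AlphaScreen reading.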
GRP78 ERSR act – inducers of ER stress response in human glioma cells | 0.02% of 420,000 active | U87-MG GRP78 promoter luciferase reporter, 16 h | Potency, µM, for the others: top-dose activation, hits mostly activators; active = well fitted curve in the direction sought with a large enough effect; inconclusive = small, poorly fitted or top-dose-only effect, or another doubt; inactive = no such curve, though single readings can be large; an effect the other way counts as inactive or inconclusive; note: potency is the fitted concentration of half-maximal effect; series mostly up to about 76 µM; % of control where 0% means no effect; nearly all actives have a fitted effect of over 35% in size
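Stably transfected U87-MG glioma cells carrying a GRP78-based luciferase sensor; 16 h compound incubation. Luminescence end-point read 10 min after Bright-Glo addition at room temperature.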
Active calls of the source: *; i = inactive; ? = inconclusive; . = no result shown; [ ] = another dose, or the depositor's remark. In the library only some 0.88% were active in any assay of this set; here they are far more common. Cut-off read from the data, not from the text of the source, unless noted: active = activity change below about -65%; inconclusive = mostly about -30% to -63%; inactive = weaker than that.

SMILES	RGS4 inhibitor	Akt phos inh	Six1-Eya2 inh	CtBP-E1A blk	GRP78 ERSR act
O=C(CSc1n[nH]c(=O)[nH]c1=O)N/N=C/c1ccccc1O	-27.3%	i	-79.9*	-76.8*	0.8%
CCOC(=O)c1[nH]cnc1N=Nc1c(O)ccc2ccccc12	-11.3%	i	-81.5*	-70.4*	-1.6%
CC(/C=C/c1ccccc1)=N/NC(=O)c1cnccn1	-1.4%	i	-85.8*	-4.8	-0.5%
Cc1nnc(C)n1/N=C/c1c(O)ccc2ccccc12	?	i	-2.0	.	-7.1%
Cc1c(CC(=O)O)c(=O)oc2c(C)c3occ(-c4ccccc4)c3cc12	-6.1%	i	-77.1*	0.0	-4.0%
O=C(N/N=C/c1ccccc1O)C1SCCCS1	-6.6%	i	-91.9*	-95.0*	-1.0%
COc1ccc(/C=C2\C(=O)N(c3c(Cl)cc(Cl)cc3Cl)N=C2NC(=O)c2cccc([N+](=O)[O-])c2)cc1	?	i	-78.9*	-1.8	-3.2%
Cc1ccc(S(=O)(=O)CCC(=O)Nc2nc(-c3cccnc3)cs2)cc1	-18.3%	i	1.0	5.8	-0.5%
CCN(CC)c1ccc(-c2nnc(SCC(=O)NCc3ccco3)n2CC)cc1	.	.	.	.	-0.3%
Cc1cc(NC(=O)CSc2nc3c(c(-c4cccnc4)c2C#N)CCC3)no1	-10.4%	-102.2%*	-0.3	0.2	-3.1%
CCCCCCNc1ccc(/C=C/c2ccnc3ccccc23)cc1	.	.	.	.	-1.8%
COc1ccc2c(c1)C/C(=C\c1ccc(N(C)C)cc1)C2=O	.	.	.	.	0.7%
COCCC1CCCCN1Cc1nc(N2CCCC2)c2cc(OC)c(OC)cc2n1 (stereo not given)	.	.	.	.	-1.5%
COc1cc(/C=C/C(=O)OCC(=O)N2c3ccccc3CC2C)cc(OC)c1OC (stereo not given)	-0.4%	i	-7.4	.	0.7%
Cc1ccc(N(Cc2cc3ccccc3[nH]c2=O)C(=O)c2ccco2)c(C)c1	2.2%	-112.0%*	-10.1	0.5	-2.9%
COc1ccccc1C(=O)NC(=S)/C=C1/N(C)c2ccccc2C1(C)C	?	i	-72.9*	-73.7*	4.3%
CN(C)c1ccc(/C=C2\NC(=O)NC2=O)cc1	.	.	.	.	0.9%
CCOC(=O)c1c(C)[nH]c(C(=O)OCC(=O)N2CC(C)OC(C)C2)c1C (stereo not given)	19.5%	-130.2%*	-2.8	-0.8	-4.1%
CC1(C)O[C@@H]2C[C@H]3[C@@H]4CCC5=CC(=O)C=C[C@]5(C)[C@H]4C(O)C[C@]3(C)[C@]2(C(=O)CO)O1 (stereo not given in full)	.	.	.	.	-5.1%
CCCCc1c(O)nc2sc3cc(OC)ccc3n2c1=O	48.9%	i	3.2	1.6	-0.9%
O=C1CC(N2CCN(c3ccc(Cl)c(Cl)c3)CC2)C(=O)N1 (stereo not given)	-15.3%	-119.7%*	-8.5	-0.5	-2.3%
CCO[C@H]1[C@H](NC(=O)c2cccnc2)c2ccccc2C12CCN(C(=O)c1ccoc1)CC2	.	.	.	.	-2.4%
Cc1ccc(NC(=O)c2cc(S(=O)(=O)N(C)C)ccc2N2CCCC2)cc1S(=O)(=O)N(C)C	-15.0%	i	-6.9	-1.4	31.6µM*
CC#CCC(C)[C@H](O)/C=C/C1[C@H](O)C[C@@H]2C/C(=C\CCCC(=O)O)C[C@H]12 (stereo not given in full)	.	.	.	.	-2.1%
O=C(/C=C/c1cc(Br)ccc1F)OCC(=O)N1CCOCC1	-0.8%	i	-24.0	-81.5*	-0.9%
SMILES	RGS4 inhibitor	Akt phos inh	Six1-Eya2 inh	CtBP-E1A blk	GRP78 ERSR act
Cc1cccc(Cc2c(C)nc3c(C(=O)N4CCN(Cc5ccc6c(c5)OCO6)CC4)cnn3c2C)c1	7.0%	-83.4%*	-14.4	-0.8	-2.0%
Cn1cc(C(=O)Nc2cccc(F)c2)cn1	-29.2%	-121.8%*	4.1	3.4	2.6%
CCn1c(-c2ccccc2F)nc2cc(NC(C)=O)cc(C(=O)N3CCC[C@H]3C(=O)OC)c21	.	.	.	.	-0.7%
COc1cc(Br)cc(/C=N/N(CCO)C2=NS(=O)(=O)c3ccccc32)c1OC	5.3%	i	-29.5	?	-10.5%
Cc1cc(-c2ccnc(-n3ncc(C(=O)NCC4COCCO4)c3C3CC3)n2)c(C)s1 (stereo not given)	.	.	.	.	5.5%
CC(C)CCn1c(O)c(N=Nc2ccccn2)c2ccccc21	4.5%	i	15.6	12.2	-2.5%
Cc1ccccc1NCc1ccc(O)c2ncccc12	-46.1%	i	-90.7*	-94.7*	-0.2%
O=C(N/C(=C/c1ccc(Br)cc1)C(=O)N1CCOCC1)c1ccco1	-5.6%	i	-1.8	3.2	-3.0%
CCS(=O)(=O)Nc1cc(C(=O)N2CCCN(C=O)CC2)c2c(c1)nc(-c1ccccc1)n2C	.	.	.	.	-2.6%
COc1cc(/C=N/Nc2nc(C)nc3c2cnn3-c2ccccc2)ccc1O	13.1%	i	-67.0*	-77.0*	0.1%
O=C(CSc1nnc(-c2ccccn2)n1Cc1ccco1)c1ccc(Cl)cc1	-12.6%	-109.8%*	-21.8	-17.5	-1.0%
Oc1ccc(CNc2ccccc2)c2cccnc12	-10.9%	i	-89.3*	-93.6*	-3.1%
Oc1ccc2ccccc2c1N=Nc1ccccc1F	-0.3%	i	-87.9*	?	-0.9%
Cc1cccc(NCc2ccc(O)c3ncccc23)c1	-44.2%	i	-79.9*	-86.3*	-3.7%
O.O.[Mn].[Mn].[Mn].[OH-].[OH-]	.	.	.	.	-7.2%
CCCN(Cc1cc2cc(OC)ccc2[nH]c1=O)C(=O)c1ccco1	-12.1%	i	8.1	-7.1	-2.0%
O=C(N/N=C/c1ccc(-c2ccccc2[N+](=O)[O-])o1)c1cncc(Br)c1	?	i	-78.2*	-66.2*	-0.4%
COc1ccc(CNC(=O)c2cc3c(C)nc4ccccc4c3o2)c(OC)c1	-28.8%	i	?	-29.3	-6.5%
C=CCOc1c(Cl)cc(CNCCC)cc1Cl	12.9%	-91.4%*	5.0	-0.5	5.9%
O=C(NCCc1nnc2n1CCN(Cc1ccc(F)cc1)CC2)c1ccco1	.	.	.	.	-0.5%
O=C(CN1C(=O)/C(=C/c2ccco2)SC1=S)Nc1ccc(C(=O)O)c(O)c1	-13.4%	.	-65.1*	.	-6.7%
COc1ccc(/C=N/NC(=O)CN(Cc2ccccc2)S(=O)(=O)c2ccc3c(c2)OCCO3)cc1	-1.4%	i	-65.4*	-4.0	0.9%
COc1ccc(C2C(C(=O)N3CCN(c4ccccc4F)CC3)c3ccccc3C(=O)N2C)cc1 (stereo not given)	-0.3%	-128.7%*	-0.4	4.8	-2.2%
COc1cc(/C=C/[N+](=O)[O-])ccc1OC(=O)/C=C/c1ccc(F)cc1	-7.6%	i	?	-90.1*	-3.9%
Cc1ccc(NC(=S)N=Nc2c(O)[nH]c3ccccc23)cc1	-14.8%	i	-9.5	-15.0	2.9%
SMILES	RGS4 inhibitor	Akt phos inh	Six1-Eya2 inh	CtBP-E1A blk	GRP78 ERSR act
O=C(Nc1ccc2c(c1)OCCO2)C1CCCN(S(=O)(=O)c2cccs2)C1 (stereo not given)	11.7%	-108.2%*	-4.8	-5.2	-0.4%
C=CCNc1nc(-c2ccccn2)nnc1-c1ccccc1	-22.0%	i	-92.4*	-91.8*	-6.0%
Cc1cnc2c(C)cccc2c1C	.	.	.	.	-2.8%
CN(C)c1ccc(/C=N/N(CCC(=O)NC(C)(C)C)C2=NS(=O)(=O)c3ccccc32)cc1	6.2%	i	19.4	1.2	-3.2%
COc1cccc(C(=O)NCC2Cc3cccc(-c4nc(C)cnc4C)c3O2)c1OC (stereo not given)	.	.	.	.	8.8%
COC(=O)c1ccccc1NC(=O)CSc1nccn1C	-14.5%	-98.6%*	2.9	10.3	4.5%
